Data on 54 compounds can be found in PubChem BioAssay AID504652 (National Center for Advancing Translational Sciences (NCATS), 2011).

The structures appear in SMILES notation. Several values for one entry are separate records, joined by “and”; a condition that tells them apart may be missing. Identical values can stand only once. In all, about 360,000 compounds went through this assay and about 11,000 (3.1%) were called active. Rule as the data show it: active = activity change below about -30%; inactive = the rest. The list comes from a sample in which actives are over-represented; it also holds similar structures and randomly drawn compounds. Some compounds were tested as several samples or in several runs, with calls that do not always agree.
% is scaled to controls: 0 for no effect and ±100 for the full control effect.

The target in this assay is D(1A) dopamine receptor (Homo sapiens) (UniProt P21728). As to the kind of experiment: Antagonist of Human D 1 Dopamine Receptor: qHTS. The settings on record: HEK293 TREx D1 cells, calcium flux, dopamine EC80; at 10 µM; stronger effect = lower value. From the text: Dopamine receptors (DARs) are involved in the etiology and/or therapy of a number of neuropsychiatric and endocrine disorders. For instance, all receptor-based antiparkinsonian drugs work via stimulating the […] DAR subtype whereas all FDA-approved antipsychotic agents are antagonists of this receptor. […] There are three different types of allosteric modulators that we are seeking, two of which will stimulate or augment receptor signaling, allosteric agonists and potentiators, while the third, allosteric antagonists, will attenuate receptor signaling. The present primary screening assay measures compound antagonism after an EC80 addition of dopamine by tracking calcium flux in a […], inducible Hek293 Trex D1 cell line. NIH Chemical Genomics Center [NCGC] NIH Molecular Libraries Probe Centers Network [MLPCN] MLPCN Grant: NS064831-01 Assay Submitter (PI): David Sibley
D(1A) dopamine receptor (Homo sapiens), sequence (P21728 whole entry, looked up): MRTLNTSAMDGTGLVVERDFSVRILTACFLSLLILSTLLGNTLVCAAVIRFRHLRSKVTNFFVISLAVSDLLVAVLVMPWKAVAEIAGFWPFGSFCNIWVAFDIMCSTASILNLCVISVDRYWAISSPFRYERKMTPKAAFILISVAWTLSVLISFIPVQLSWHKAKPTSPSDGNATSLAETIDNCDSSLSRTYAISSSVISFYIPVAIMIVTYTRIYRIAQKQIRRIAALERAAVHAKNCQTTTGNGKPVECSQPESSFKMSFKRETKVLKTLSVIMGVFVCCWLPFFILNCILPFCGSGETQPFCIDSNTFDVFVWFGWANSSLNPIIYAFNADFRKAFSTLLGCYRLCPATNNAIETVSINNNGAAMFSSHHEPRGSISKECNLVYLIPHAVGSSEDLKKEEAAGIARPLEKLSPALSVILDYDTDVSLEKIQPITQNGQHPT
Freshly passaged cells are plated in 1536 well black, clear bottom plates at a density of 4000 cells/well in 3 ul of complete media containing 1x tetracycline inducer. After an overnight incubation at 30 C in 5% CO2, cells are loaded with 2 ul of the no wash Calcium Assay Kit (ABD Bioquest) and incubated at room temperature for 30 to 90 minutes. Agonist read: A 10 cycle (1 second/cycle) baseline measurement is taken and then the FDSS online 1536 pintool delivers 23 nl of compound library (as well as dopamine controls) to the plate. The plate is measured for kinetically at 1 cycle/sec for 180 seconds. Following the 180 second read, 1 ul of an EC80 (negative modulation assay) is delivered by an onboard pipette head. Measurements are taken kinetically for an additional 180 seconds.
As to `CCCC(=O)Nc1cc2nn(-c3ccccc3)nc2cc1C`, the activity change, negative = inhibition was -6.53% (inactive). For the compound `C/C(=C/c1ccccc1)C(=O)N1CCN(c2ccccc2)CC1`, the activity change, negative = inhibition was -2.86% (inactive).

On to `COc1cc(/C=C2\CCCc3c2nc2ccccc2c3C(=O)O)cc(Cl)c1O`, for which the activity change, negative = inhibition is -14.9% (inactive). The result for `CCCOn1c(-n2nc(C)cc2C)nc2ccccc2c1=O` reads -4.18% (inactive); that for `COc1ccc(CCNc2ncnc3c2cnn3-c2ccc(C)cc2)cc1`, -63.8% (active); that for `N#Cc1ccc(-c2cccs2)nc1SCc1ccc(Br)cc1`, -3.69% (inactive). Turning to `COc1ccc(-n2c(SCC(=O)NCc3cccs3)nnc2-c2ccoc2C)cc1`, the activity change, negative = inhibition is -0.757% (inactive). Turning to `CCCCOc1ccc(C(=O)Nc2cccc(-c3nc4ccccc4o3)c2C)cc1`, the activity change, negative = inhibition was -0.438% (inactive).

On to `Cc1ccc(CSc2ccc(S(=O)(=O)N3CCCCC3)cn2)cc1`, for which the activity change, negative = inhibition was 2.76% (inactive). On to `Cc1cccc(N2CCN(S(=O)(=O)c3ccc4[nH]c5c(c4c3)CCCCC5)CC2)c1C`, for which the activity change, negative = inhibition is 0.754% (inactive).

As for `S=c1[nH]nc(-c2ccco2)n1/N=C/c1ccc(Br)s1`, the activity change, negative = inhibition is -38.6% (active). `Cc1ccc(CNC(=O)CCc2c(C)nn(-c3ccc(N4CCCC4)nn3)c2C)cc1`: the activity change, negative = inhibition is -0.419% (inactive).

With `COc1ccc(-c2onc(C)c2C)cc1S(=O)(=O)NCCc1ccccc1`, the activity change, negative = inhibition was -3.85% (inactive). In the case of `O=C(OCC(=O)N1CCN(C(=O)c2ccco2)CC1)c1ccc(Cl)c(Cl)c1`, the activity change, negative = inhibition was -10.9% (inactive). Consider `Cc1cccc(Cn2c(=O)n(CCC(=O)NCCc3ccc(Cl)cc3)c(=O)c3sccc32)c1`, for which the activity change, negative = inhibition was -1.13% (inactive).

Consider `CCOc1cc(C2C(C(=O)c3ccco3)=C(O)C(=O)N2Cc2ccccc2)ccc1O` (centres undefined), for which the activity change, negative = inhibition is 9.97% (inactive). Regarding `COc1ccc(-c2nc(CN3CCC(C(=O)NCCN(CC(C)C)CC(C)C)CC3)c(C)o2)cc1OC`, the activity change, negative = inhibition was -3.04% (inactive). For `O=C(NCCN1CCN(Cc2ccccc2)CC1)c1cc2c(=O)[nH]c3ccccc3c2s1`, the activity change, negative = inhibition was -7.42% (inactive). Under `CCOc1ccccc1C(=O)NCc1ccc2c(c1)CCN2C(=O)c1ccc(F)cc1` stands -20.6% (inactive).

Regarding `COc1ccc(N2CCN(CCCNC(=O)C3CCN(S(=O)(=O)N4CCOCC4)CC3)CC2)cc1`, the activity change, negative = inhibition is 5.25% (inactive). Consider `CC(=O)c1cc(C#N)c(N2CCCCC2)nc1C`, for which the activity change, negative = inhibition was -36.9% (active). In the case of `COC(=O)COc1cccc2c(=O)n(CC(=O)NCCc3ccc(OC)c(OC)c3)ccc12`, the activity change, negative = inhibition is 19.9% (inactive).

As to `CC(C)OCCCn1c(SCC(=O)c2ccccc2)nc2c(sc3ccccc32)c1=O`, the activity change, negative = inhibition was 4.36% (inactive). The result for `CCOc1ccc(N(CC)S(=O)(=O)N2CCCC(C(=O)Nc3ccc(C(C)=O)cc3)C2)cc1` (centres undefined) reads -25.1% (inactive); that for `CN(C)CCOC(=O)C(c1ccccc1)C1(O)CCCC1` (centres undefined), -42.6% (active). Take `O=C(COC(=O)C1CCCCC1)Nc1ccc([N+](=O)[O-])cc1`: the activity change, negative = inhibition was -34.5% (active).

Consider `CCN(C(=O)c1sc2cc(OC)ccc2c1Cl)c1ccccc1`, for which the activity change, negative = inhibition is 1.09% (inactive). On to `CCc1cc2c(cc(C(=O)OC)n2Cc2nc(-c3ccc(C)cc3)oc2C)s1`, for which the activity change, negative = inhibition was 10.2% (inactive). For `COc1ccc(CNC(=O)Cn2nnc(-c3ccc(S(C)(=O)=O)cc3)n2)cc1`, the activity change, negative = inhibition is 15.1% (inactive). For the compound `CCOC(=O)c1c(CN2CCOCC2)n(-c2ccccc2)c2ccc(O)cc12`, the activity change, negative = inhibition is 2.3% (inactive).

As for `Cc1nc2nc(NCc3cccc(Br)c3)[nH]n2c(=O)c1Cc1ccccc1`, the activity change, negative = inhibition was -2.6% (inactive). `COc1ccc([C@H]2CC(=O)C=C(c3ccc(OC(F)(F)F)cc3)C2)cc1OC`: the activity change, negative = inhibition is -5.99% (inactive). `NCCCC[C@@H]1NC(=O)[C@H](CCC(=O)O)NC(=O)c2cc([N+](=O)[O-])cc(I)c2NCC[C@@H](C(N)=O)NC1=O`: the activity change, negative = inhibition is -2.74% (inactive).

`CC(C)Oc1ccc(NC(=O)c2cc3ccccc3o2)cc1`: the activity change, negative = inhibition is -61.7% (active). Turning to `Cc1ccc(S(=O)(=O)N2CCN(C)CC2)cc1`, the activity change, negative = inhibition is 0.986% (inactive). Turning to `COc1ccc(OCC(=O)OCC(=O)Nc2ccc(S(=O)(=O)N3CCCCC3)cc2)cc1`, the activity change, negative = inhibition is -15.5% (inactive). For `Cc1ccc(C)c(CN2C(=O)c3ccccc3S(=O)c3ccc(C(=O)N4CCOCC4)cc32)c1` (centres undefined), the activity change, negative = inhibition was 1.36% (inactive). As for `O=S(=O)(NC1CC1)c1ccc2c3c(cccc13)CC2`, the activity change, negative = inhibition is -23.6% (inactive). For `COc1ccccc1NC(=O)C1=C(C)Nc2ncnn2C1c1sccc1C` (centres undefined), the activity change, negative = inhibition is 2.71% (inactive).

Regarding `COc1cc(OC)c(NC(=O)c2cc(S(=O)(=O)N3CCCC3)cn2C)cc1Cl`, the activity change, negative = inhibition is -11% (inactive). Regarding `COc1ccc(C(=O)COC(=O)c2ccc3ccccc3n2)cc1`, the activity change, negative = inhibition is -5.41% (inactive). `Cc1cccc(NC(=O)c2nnn(CC(=O)Nc3ccc(C(C)C)cc3)c2N)c1C`: the activity change, negative = inhibition was 5.98% (inactive). As to `CCc1cc2c(cc3c(=O)n(CC(=O)N4CCN(c5cc(Cl)ccc5C)CC4)ncn32)s1`, the activity change, negative = inhibition was 5.41% (inactive). For `O=S1(=O)CCN2C(=N1)SC1=C2CCN(Cc2ccccc2)C1`, the activity change, negative = inhibition is 2.33% (inactive). Take `O=C1NC(c2ccccc2)Oc2ccccc21` (centres undefined): the activity change, negative = inhibition was 3.6% (inactive). The result for `Cc1nn(CCOc2ccccc2)c(=O)n1-c1ccccc1F` reads -11.9% (inactive).

Take `COc1ccc(C(=O)Nc2ccnn2C2CCN(Cc3ccncc3)CC2)cc1`: the activity change, negative = inhibition was -37.3% (active).

Consider `CC1CCN(c2ccc(S(=O)(=O)Nc3cc(C(=O)O)cc(C(=O)O)c3)cc2[N+](=O)[O-])CC1`, for which the activity change, negative = inhibition is 21.6% (inactive). Regarding `O=C(CCCN=C1NS(=O)(=O)c2ccccc21)OCC(=O)c1ccc(F)c(F)c1`, the activity change, negative = inhibition was -64.4% (active). Take `Cc1cccc(N2CCN(c3ccc(C(N)=O)cc3[N+](=O)[O-])CC2)c1C`: the activity change, negative = inhibition is 9.32% (inactive). In the case of `c1ccc2c(c1)OCC(CNc1ncnc3nc[nH]c13)O2` (centres undefined), the activity change, negative = inhibition was -86.7% (active). Turning to `COC(=O)c1ccc2c(c1)N(CC(=O)Nc1ccc(C)c(C)c1)C(=O)c1ccccc1S2`, the activity change, negative = inhibition is 10.3% (inactive).

On to `CCn1c(C)c(C)c2cc(C(=O)N3CCN(c4cccc(C)c4C)CC3)ccc21`, for which the activity change, negative = inhibition is 25% (inactive) and -43.2% (active). For `O=C(O)/C=C/C(=O)NNc1ccc([N+](=O)[O-])cc1`, the activity change, negative = inhibition was 4.19% (inactive).
